Data reported in publication PMC7862700, “An all-to-all approach to the identification of sequence-specific readers for epigenetic DNA modifications on cytosine”.

Key:
Experiment in all cases: DAPPL (digital affinity profiling via proximity ligation, sequencing); 10 mM Tris-HCl pH 7.5, 50 mM NaCl, 1 mM DTT, 4% glycerol, room temperature, 30 min; GST-TFs on glutathione beads, 16-mer random dsDNA library, 0.1% formaldehyde crosslink after washing; high values mean tight binding
Conditions in all cases: protein: recombinant; tags: N-terminal GST; dsDNA, one strand shown
FEV = target: T1, FEV (Homo sapiens, UniProt Q99581 1-238)
T1 sequence: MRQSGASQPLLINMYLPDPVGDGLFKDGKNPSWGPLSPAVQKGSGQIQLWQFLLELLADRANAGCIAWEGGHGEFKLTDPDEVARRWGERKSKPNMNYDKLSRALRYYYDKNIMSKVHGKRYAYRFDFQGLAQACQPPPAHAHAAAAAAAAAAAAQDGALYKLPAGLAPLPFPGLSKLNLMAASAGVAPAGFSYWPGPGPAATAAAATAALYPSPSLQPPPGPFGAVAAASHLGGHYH
In short: (§1)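 Pools of DNA-barcoded human transcription factors, expressed in yeast as GST fusions on glutathione beads and combined with a tag-only sample, were incubated with 200 nmole of a 16-mer random double-stranded DNA library. Incubation took 30 min at room temperature in Tris/NaCl/DTT/glycerol buffer and was followed by washing, 0.1% formaldehyde crosslinking, proximity ligation (BsaI/T4 ligase, 1 h, 37 °C), PCR amplification and sequencing on an Illumina NextSeq500. Binding signal is the ratio of a hexamer's read frequency for a factor to its frequency for the tag-only sample.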

ETV5 = ETV5 (Homo sapiens, UniProt P41161 1-510)
In short: as §1

SPIC = target: T2, SPIC (Homo sapiens, UniProt Q8N5J4 1-248)
T2 sequence: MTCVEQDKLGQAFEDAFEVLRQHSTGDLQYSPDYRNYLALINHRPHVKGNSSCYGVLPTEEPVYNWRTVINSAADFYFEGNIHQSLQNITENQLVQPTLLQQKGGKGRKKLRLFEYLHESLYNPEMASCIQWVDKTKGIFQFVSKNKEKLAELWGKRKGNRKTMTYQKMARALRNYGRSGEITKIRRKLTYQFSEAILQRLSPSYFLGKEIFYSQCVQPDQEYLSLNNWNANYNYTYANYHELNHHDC
In short: as §1

ELF4 = ELF4 (Homo sapiens, UniProt Q99607 1-663)
In short: as §1

ELK4 = target: T3, ELK4 (Homo sapiens, UniProt P28324-2 1-405)
T3 sequence: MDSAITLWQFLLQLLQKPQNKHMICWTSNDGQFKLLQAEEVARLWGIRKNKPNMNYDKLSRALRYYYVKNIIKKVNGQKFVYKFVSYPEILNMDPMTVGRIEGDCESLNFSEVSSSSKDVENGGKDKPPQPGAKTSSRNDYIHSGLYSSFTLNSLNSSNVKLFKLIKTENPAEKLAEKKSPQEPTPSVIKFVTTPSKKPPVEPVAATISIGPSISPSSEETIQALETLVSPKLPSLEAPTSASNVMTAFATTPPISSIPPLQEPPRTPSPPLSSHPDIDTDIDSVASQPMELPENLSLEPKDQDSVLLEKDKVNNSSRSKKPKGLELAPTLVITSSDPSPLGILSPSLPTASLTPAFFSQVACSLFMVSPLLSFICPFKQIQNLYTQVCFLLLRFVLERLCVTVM
In short: as §1

ETV2 = target: T4, ETV2 (Homo sapiens, UniProt O00321 1-342)
T4 sequence: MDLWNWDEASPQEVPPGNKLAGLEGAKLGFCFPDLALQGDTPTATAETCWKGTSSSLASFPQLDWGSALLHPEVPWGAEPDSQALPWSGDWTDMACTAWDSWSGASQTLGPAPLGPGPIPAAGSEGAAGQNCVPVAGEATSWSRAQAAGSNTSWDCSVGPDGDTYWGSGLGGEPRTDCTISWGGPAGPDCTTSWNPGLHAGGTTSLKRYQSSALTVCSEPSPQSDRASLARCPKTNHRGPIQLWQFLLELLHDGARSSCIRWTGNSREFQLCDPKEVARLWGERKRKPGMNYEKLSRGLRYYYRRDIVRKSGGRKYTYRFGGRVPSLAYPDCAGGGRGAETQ
In short: as §1

ELF3 = target: T5, ELF3 (Homo sapiens, UniProt P78545 1-371)
T5 sequence: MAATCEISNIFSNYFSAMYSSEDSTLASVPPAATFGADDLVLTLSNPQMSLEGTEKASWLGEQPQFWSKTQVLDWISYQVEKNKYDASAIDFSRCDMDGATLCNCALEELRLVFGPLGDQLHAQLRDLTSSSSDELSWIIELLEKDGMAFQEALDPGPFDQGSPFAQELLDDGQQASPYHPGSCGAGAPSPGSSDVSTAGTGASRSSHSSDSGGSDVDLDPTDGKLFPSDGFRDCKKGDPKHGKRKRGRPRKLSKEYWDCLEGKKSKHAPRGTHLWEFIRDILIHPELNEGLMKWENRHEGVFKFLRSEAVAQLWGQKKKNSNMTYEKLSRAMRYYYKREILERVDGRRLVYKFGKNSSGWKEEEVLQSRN
In short: as §1

ETV1 = ETV1 (Homo sapiens, UniProt P50549 1-477)
In short: as §1

CRX = CRX (Homo sapiens, UniProt O43186 1-299)
In short: as §1

Chain of CRX (O43186 whole entry): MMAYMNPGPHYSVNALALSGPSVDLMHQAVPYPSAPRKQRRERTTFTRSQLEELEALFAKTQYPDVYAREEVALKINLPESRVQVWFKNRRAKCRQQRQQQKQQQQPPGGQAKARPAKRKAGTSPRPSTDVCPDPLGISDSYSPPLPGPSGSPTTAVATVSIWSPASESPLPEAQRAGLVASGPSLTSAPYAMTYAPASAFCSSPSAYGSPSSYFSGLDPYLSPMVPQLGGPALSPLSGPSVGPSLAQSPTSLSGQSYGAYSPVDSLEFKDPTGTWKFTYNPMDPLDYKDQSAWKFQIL
Chain of ETV1 (P50549 whole entry): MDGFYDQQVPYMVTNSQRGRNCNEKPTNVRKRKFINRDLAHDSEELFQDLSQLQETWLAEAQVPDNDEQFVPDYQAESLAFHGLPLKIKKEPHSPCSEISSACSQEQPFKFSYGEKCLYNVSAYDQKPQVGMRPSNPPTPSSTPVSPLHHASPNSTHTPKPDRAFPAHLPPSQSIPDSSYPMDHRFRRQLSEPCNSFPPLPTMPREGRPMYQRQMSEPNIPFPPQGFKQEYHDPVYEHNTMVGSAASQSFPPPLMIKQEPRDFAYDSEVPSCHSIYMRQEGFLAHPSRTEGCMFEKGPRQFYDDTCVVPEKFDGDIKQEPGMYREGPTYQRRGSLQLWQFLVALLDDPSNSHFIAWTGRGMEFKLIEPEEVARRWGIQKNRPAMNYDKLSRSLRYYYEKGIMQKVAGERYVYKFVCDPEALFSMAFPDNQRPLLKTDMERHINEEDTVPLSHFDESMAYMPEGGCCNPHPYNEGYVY
Chain of ELF4 (Q99607 whole entry): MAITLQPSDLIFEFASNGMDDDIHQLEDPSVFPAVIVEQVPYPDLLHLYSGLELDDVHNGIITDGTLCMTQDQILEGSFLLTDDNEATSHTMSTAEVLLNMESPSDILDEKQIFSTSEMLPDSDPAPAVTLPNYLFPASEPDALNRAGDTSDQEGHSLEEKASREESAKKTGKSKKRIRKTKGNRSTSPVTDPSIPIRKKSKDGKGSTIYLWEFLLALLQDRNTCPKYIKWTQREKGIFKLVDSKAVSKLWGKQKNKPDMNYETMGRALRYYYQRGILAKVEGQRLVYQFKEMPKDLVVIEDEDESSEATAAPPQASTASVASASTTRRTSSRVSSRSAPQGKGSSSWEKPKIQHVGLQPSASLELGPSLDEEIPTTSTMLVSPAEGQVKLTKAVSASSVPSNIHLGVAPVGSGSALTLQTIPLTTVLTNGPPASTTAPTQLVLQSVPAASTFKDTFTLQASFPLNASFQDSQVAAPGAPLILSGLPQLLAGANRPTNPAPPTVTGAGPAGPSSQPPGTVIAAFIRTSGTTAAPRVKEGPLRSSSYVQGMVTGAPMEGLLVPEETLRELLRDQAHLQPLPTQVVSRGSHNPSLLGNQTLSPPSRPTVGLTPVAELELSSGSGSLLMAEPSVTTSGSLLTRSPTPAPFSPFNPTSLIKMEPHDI
Chain of ETV5 (P41161 whole entry): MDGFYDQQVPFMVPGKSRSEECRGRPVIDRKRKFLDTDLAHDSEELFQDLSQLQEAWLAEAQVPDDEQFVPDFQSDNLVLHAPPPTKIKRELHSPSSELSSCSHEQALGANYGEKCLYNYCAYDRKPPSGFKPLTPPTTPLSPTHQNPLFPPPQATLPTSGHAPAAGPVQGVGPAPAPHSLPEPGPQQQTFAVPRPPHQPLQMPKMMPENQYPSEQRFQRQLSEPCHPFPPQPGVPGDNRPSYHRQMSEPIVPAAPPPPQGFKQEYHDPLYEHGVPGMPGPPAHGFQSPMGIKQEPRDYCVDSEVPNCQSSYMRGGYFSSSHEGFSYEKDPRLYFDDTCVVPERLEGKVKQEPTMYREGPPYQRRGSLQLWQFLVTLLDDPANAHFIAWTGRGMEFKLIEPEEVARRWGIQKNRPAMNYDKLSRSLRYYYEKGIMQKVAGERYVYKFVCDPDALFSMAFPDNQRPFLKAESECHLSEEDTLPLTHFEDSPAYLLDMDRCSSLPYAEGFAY

Sequence | binding signal (FEV) | binding signal (ETV5) | binding signal (SPIC) | binding signal (ELF4) | binding signal (ELK4) | binding signal (ETV2) | binding signal (ELF3) | binding signal (ETV1) | binding signal (CRX)
GGACAT | 1.56 fold enrichment (6-mer frequency, TF over GST control) | 1.18 fold enrichment (6-mer frequency, TF over GST control) | 1.28 fold enrichment (6-mer frequency, TF over GST control) | 1.11 fold enrichment (6-mer frequency, TF over GST control) | 1.07 fold enrichment (6-mer frequency, TF over GST control) | 1.16 fold enrichment (6-mer frequency, TF over GST control) | 1.24 fold enrichment (6-mer frequency, TF over GST control) | 1.23 fold enrichment (6-mer frequency, TF over GST control) | –
CCAACA | 1.05 fold enrichment (6-mer frequency, TF over GST control) | 1.05 fold enrichment (6-mer frequency, TF over GST control) | 1.01 fold enrichment (6-mer frequency, TF over GST control) | 1.13 fold enrichment (6-mer frequency, TF over GST control) | 1.08 fold enrichment (6-mer frequency, TF over GST control) | 1.02 fold enrichment (6-mer frequency, TF over GST control) | 1.06 fold enrichment (6-mer frequency, TF over GST control) | 1.04 fold enrichment (6-mer frequency, TF over GST control) | –
ACCCCA | 1.07 fold enrichment (6-mer frequency, TF over GST control) | 1.05 fold enrichment (6-mer frequency, TF over GST control) | 1.15 fold enrichment (6-mer frequency, TF over GST control) | 1.12 fold enrichment (6-mer frequency, TF over GST control) | 1.2 fold enrichment (6-mer frequency, TF over GST control) | 1.04 fold enrichment (6-mer frequency, TF over GST control) | 1.04 fold enrichment (6-mer frequency, TF over GST control) | 1.06 fold enrichment (6-mer frequency, TF over GST control) | –
CTGACC | 1.43 fold enrichment (6-mer frequency, TF over GST control) | 1.32 fold enrichment (6-mer frequency, TF over GST control) | 1.37 fold enrichment (6-mer frequency, TF over GST control) | 1.41 fold enrichment (6-mer frequency, TF over GST control) | 1.31 fold enrichment (6-mer frequency, TF over GST control) | 1.46 fold enrichment (6-mer frequency, TF over GST control) | 1.51 fold enrichment (6-mer frequency, TF over GST control) | 1.43 fold enrichment (6-mer frequency, TF over GST control) | 1.01 fold enrichment (6-mer frequency, TF over GST control)
CCCTGC | 1.14 fold enrichment (6-mer frequency, TF over GST control) | 1.18 fold enrichment (6-mer frequency, TF over GST control) | 1.25 fold enrichment (6-mer frequency, TF over GST control) | 1.38 fold enrichment (6-mer frequency, TF over GST control) | 1.21 fold enrichment (6-mer frequency, TF over GST control) | 1.05 fold enrichment (6-mer frequency, TF over GST control) | 1.12 fold enrichment (6-mer frequency, TF over GST control) | 1.22 fold enrichment (6-mer frequency, TF over GST control) | –
TGTATA | 1.02 fold enrichment (6-mer frequency, TF over GST control) | 1.15 fold enrichment (6-mer frequency, TF over GST control) | 1.07 fold enrichment (6-mer frequency, TF over GST control) | 1.06 fold enrichment (6-mer frequency, TF over GST control) | 1.22 fold enrichment (6-mer frequency, TF over GST control) | 1.04 fold enrichment (6-mer frequency, TF over GST control) | 1.02 fold enrichment (6-mer frequency, TF over GST control) | 1.16 fold enrichment (6-mer frequency, TF over GST control) | 1.03 fold enrichment (6-mer frequency, TF over GST control)
GCCTCC | 1.32 fold enrichment (6-mer frequency, TF over GST control) | 1.31 fold enrichment (6-mer frequency, TF over GST control) | 1.38 fold enrichment (6-mer frequency, TF over GST control) | 1.34 fold enrichment (6-mer frequency, TF over GST control) | 1.22 fold enrichment (6-mer frequency, TF over GST control) | 1.29 fold enrichment (6-mer frequency, TF over GST control) | 1.24 fold enrichment (6-mer frequency, TF over GST control) | 1.25 fold enrichment (6-mer frequency, TF over GST control) | 1.03 fold enrichment (6-mer frequency, TF over GST control)
TTGCAG | 1.08 fold enrichment (6-mer frequency, TF over GST control) | 1.13 fold enrichment (6-mer frequency, TF over GST control) | 1.05 fold enrichment (6-mer frequency, TF over GST control) | 1.09 fold enrichment (6-mer frequency, TF over GST control) | 1.29 fold enrichment (6-mer frequency, TF over GST control) | 1.17 fold enrichment (6-mer frequency, TF over GST control) | 1.13 fold enrichment (6-mer frequency, TF over GST control) | 1.07 fold enrichment (6-mer frequency, TF over GST control) | 1.1 fold enrichment (6-mer frequency, TF over GST control)
TACGTC | 1.24 fold enrichment (6-mer frequency, TF over GST control) | 1.13 fold enrichment (6-mer frequency, TF over GST control) | 1.03 fold enrichment (6-mer frequency, TF over GST control) | 1.16 fold enrichment (6-mer frequency, TF over GST control) | 1.14 fold enrichment (6-mer frequency, TF over GST control) | 1.02 fold enrichment (6-mer frequency, TF over GST control) | 1.02 fold enrichment (6-mer frequency, TF over GST control) | 1.24 fold enrichment (6-mer frequency, TF over GST control) | 1 fold enrichment (6-mer frequency, TF over GST control)
CCTACC | 1.29 fold enrichment (6-mer frequency, TF over GST control) | 1.35 fold enrichment (6-mer frequency, TF over GST control) | 1.36 fold enrichment (6-mer frequency, TF over GST control) | 1.4 fold enrichment (6-mer frequency, TF over GST control) | 1.22 fold enrichment (6-mer frequency, TF over GST control) | 1.38 fold enrichment (6-mer frequency, TF over GST control) | 1.1 fold enrichment (6-mer frequency, TF over GST control) | 1.47 fold enrichment (6-mer frequency, TF over GST control) | 1.07 fold enrichment (6-mer frequency, TF over GST control)
TTGCGT | – | 1.1 fold enrichment (6-mer frequency, TF over GST control) | 1.1 fold enrichment (6-mer frequency, TF over GST control) | 1.08 fold enrichment (6-mer frequency, TF over GST control) | 1.12 fold enrichment (6-mer frequency, TF over GST control) | 1.33 fold enrichment (6-mer frequency, TF over GST control) | 1.16 fold enrichment (6-mer frequency, TF over GST control) | 1.12 fold enrichment (6-mer frequency, TF over GST control) | –
TGTCAT | 1.1 fold enrichment (6-mer frequency, TF over GST control) | 1.18 fold enrichment (6-mer frequency, TF over GST control) | 1.16 fold enrichment (6-mer frequency, TF over GST control) | 1.13 fold enrichment (6-mer frequency, TF over GST control) | 1.08 fold enrichment (6-mer frequency, TF over GST control) | 1.11 fold enrichment (6-mer frequency, TF over GST control) | 1.06 fold enrichment (6-mer frequency, TF over GST control) | 1.18 fold enrichment (6-mer frequency, TF over GST control) | –
CAATAG | – | 1.11 fold enrichment (6-mer frequency, TF over GST control) | 1.07 fold enrichment (6-mer frequency, TF over GST control) | 1.09 fold enrichment (6-mer frequency, TF over GST control) | 1.15 fold enrichment (6-mer frequency, TF over GST control) | 1.01 fold enrichment (6-mer frequency, TF over GST control) | 1.2 fold enrichment (6-mer frequency, TF over GST control) | 1.02 fold enrichment (6-mer frequency, TF over GST control) | –
CAAGGT | 1.04 fold enrichment (6-mer frequency, TF over GST control) | 1.04 fold enrichment (6-mer frequency, TF over GST control) | 1 fold enrichment (6-mer frequency, TF over GST control) | 1.11 fold enrichment (6-mer frequency, TF over GST control) | 1.16 fold enrichment (6-mer frequency, TF over GST control) | 1.12 fold enrichment (6-mer frequency, TF over GST control) | 1.15 fold enrichment (6-mer frequency, TF over GST control) | 1.13 fold enrichment (6-mer frequency, TF over GST control) | –
GTTATG | 1.03 fold enrichment (6-mer frequency, TF over GST control) | 1.14 fold enrichment (6-mer frequency, TF over GST control) | 1.23 fold enrichment (6-mer frequency, TF over GST control) | 1.1 fold enrichment (6-mer frequency, TF over GST control) | 1.23 fold enrichment (6-mer frequency, TF over GST control) | 1.14 fold enrichment (6-mer frequency, TF over GST control) | 1.25 fold enrichment (6-mer frequency, TF over GST control) | 1.14 fold enrichment (6-mer frequency, TF over GST control) | –
